According to the supplement of paper PMC10338343:
± gives the standard deviation.

Test system: MILI (PIWIL2) piRISC loaded with piRNA #1 (26 nt)
Test: pre-steady-state target cleavage rate (min^-1); guide: piRNA #1 5'p-UGAGGUAGUAGGUUGUAUAGUAUCCA; MIWI and MILI are mouse PIWI proteins and EfPiwi is from a freshwater sponge; tags in brackets are library labels; higher = faster piRNA-guided slicing of the target
Settings: auxiliary factor: 500 nM mouse GTSF1
Method in brief: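 The pre-steady-state cleavage rate was obtained by Cleave-'n-Seq with a burst-and-steady-state fit. A transcribed, DNA-blocked target RNA library (0.1 nM) was mixed with 1 nM active affinity-purified piRISC carrying one synthetic guide, with or without 500 nM GTSF1 partner protein, in HEPES–potassium acetate buffer at 33 °C for 0–8 or 0–960 min. Uncleaved targets were sequenced and normalised to depth and to weakly complementary targets, with three trials pooled and k3 capped at 0.0001 min^-1.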

Sequence | pre-steady-state target cleavage rate
GGAGACCUAUGUAUACAACCUACUACCAGA | 0.055 ± 0.009
GGAGACCUAUGAUUACAACCUACUGCCUCA | 0.00572 ± 0.0028
GGAGACCUAACUAAAGAACCUACUACCUCA | 0.0693 ± 0.013
GGAGACCUAUGAUUACAACCUACUACACUCA | 0.00616 ± 0.0025
GGAGACCUUUCUAUACAACCUACUUCCUCA | 0.0321 ± 0.0062
GGAGACCUAUGAUAUGUUGCUAGAACCUCA | < 0.0001
GGAGACCUAUGAAUACAACGUACUACCUGA | 0.00311 ± 0.0023
GGAGACCUAUGUAUACAACGUACAACCUCA | 0.00935 ± 0.0021
GGAGACCUAUGAUUACAACCUACGACCUCA | 0.00452 ± 0.0036
GGAGACCUUACUAUACAACCUACAUGCUCA | 0.0591 ± 0.012
GGAGACCUAUGUAUACAACCUCCUACCUCA | 0.0161 ± 0.0038
GGAGUGGAUACUAAUACAACCUACUACCUCA | 0.135 ± 0.0082
GGAGACCUAUGAUAUGAAGCUACUUCCUCA | < 0.0001
GGAGACCUAUGUAUACAACCUUCUACCACA | 0.00445 ± 0.0026
GGAGACCUUACUAUACAACCUACUAACUCA | 0.0948 ± 0.017
GGAGACCUUACUAUACAAGCAACUACCUCA | 0.0104 ± 0.0031
GGAGACCUAACUAAACAAGCUACUACCUCA | 0.15 ± 0.02
GGAGACCUAUCAAUUCAACCUACUACCUCA | 0.00721 ± 0.0029
GGAGACCUAUGAUUACAACCUACUAUCCUCA | 0.00664 ± 0.0027
GGAGACCUUACUAUAGAAGCUACUACCUCA | 0.134 ± 0.015
GGAGAGGAUACUAUAGAACGUACUACCUCA | 0.00602 ± 0.0021
GGAGUGGAUUCAAUACAACCUACUACCUCA | 0.142 ± 0.0076
GGAGACCUAUGAUAACAACCUACUACCUCCA | 0.00565 ± 0.0022
GGAGACCUAACUAUACAUGCUACUACCUCA | 0.0788 ± 0.013
GGAGACCUAUGAUAUGUACCUACUAGCUCA | < 0.0001
GGAGACCUAUCUAUACAAGCUACUACCACA | 0.278 ± 0.019
GGAGACCUUACUAUACAACCUACAACCUGA | 0.0284 ± 0.0093
GGAGACGAUACUAUACUUGCUACUACCUCA | 0.0658 ± 0.0062
GGAGACCUAUGAUAUCUAACCUACUACCUCA | 0.00471 ± 0.0023
GGAGACCUUACAAUACAACCUACUACCACA | 0.133 ± 0.015
